Results published in ChEMBL document CHEMBL4513216, “Probing the Open Global Health Chemical Diversity Library for Multistage-Active Starting Points for Next-Generation Antimalarials” (ACS Infect Dis, 2020).
The whole screen tested about 69,000 compounds, of which about 8,600 (12%) showed an effect of 50% or more. The sample holds strong results, similar compounds and a random draw of the others, so the mix is not that of the screen.

Tested on: Plasmodium berghei
Experiment: Screen against P. berghei liver stage (PbLuc), transformed with Luciferase, at 10uM
Format: functional, HepG2
Settings: tested at 10 uM

SMILES	INHIBITION
COc1cccc(C2CN(CCc3ccncc3)CCO2)c1 (stereo not drawn)	10.5%
COC[C@]1(O)CCN(C2CCN(c3ccc(OC)cc3)CC2)CC1(C)C	23.9%
Cc1ccc(-c2nc(CN3CCC(C(=O)N(C)C)CC3)cs2)o1	39.5%
CC(=O)N1[C@H](CN(C)C)C[C@@H]2CN(C(=O)c3ccno3)CC[C@@H]21	17.4%
Cc1ncc(-c2ccnc(NCCc3ccc(F)cc3)n2)c(=O)[nH]1	72.3%
CCC(O)CN1CCN(C(=O)c2cccn2Cc2cccnc2)CC1 (stereo not drawn)	7.12%
C[C@@H](NCc1cccc(Cl)c1)c1onc(-c2ccc(F)cc2)c1C(=O)O	-3.58%
Cc1ccc(N2CCCc3sc(C(=O)NCc4cccnc4)nc32)nn1	63.5%
CC(C)CC(=O)N1Cc2ccccc2CC1C(=O)Nc1nccs1 (stereo not drawn)	31.6%
O=C(Cc1ccc2c(c1)OCCO2)NCc1ccc(-n2cncn2)nc1	19.2%
Clc1ccc(OCCNCCn2cccn2)cc1	9.14%
Cn1ccnc1C1CCN(C(=O)COCC(F)(F)C(F)F)CC1	59.1%
CC(C)(CCS(C)(=O)=O)CNC(=O)NC1CCCCC1(C)C (stereo not drawn)	-11.1%
COCCNC(=O)Cc1cnc(-n2cccc2)s1	41.1%
O=C(NCC1CCCO1)c1cc(COc2ccccc2F)[nH]n1 (stereo not drawn)	16.8%
CN(C)CCOCC1CN(Cc2ccccn2)Cc2nnn(C)c21 (stereo not drawn)	-2.35%
CN(C)Cc1ccnc(NS(=O)(=O)Cc2cccc(F)c2)c1	27%
Cn1cc2ncn(CCCOc3cccnc3)c(=O)c2n1	14.3%
CCOCCN1CCN(C=C2NN=C(c3occc3C)O2)CC1	70.3%
CNC(=O)c1cc2c(nc1N(C)C)CCN(S(=O)(=O)CC(C)C)CC2	-22.8%
O=C(NC1CC1)N1CC[C@H]2[C@H]1CCN2c1ncccn1	-4.82%
Fc1cnc(N2CCOCC3(CCCN(c4nncs4)C3)C2)nc1 (stereo not drawn)	41.5%

SMILES	INHIBITION
CNC(=O)NC(C)c1c(F)cccc1Cl (stereo not drawn)	50.8%
COc1cccc2c1CCN(C(=O)NCc1nnc3ccccn13)C2	-102%
O=C1CSC(c2cccnc2)c2c(n(C3CCOCC3)[nH]c2=O)N1 (stereo not drawn)	48.1%
CN(Cc1n[nH]c2c1CCC2)C(=O)CCc1cc2n(n1)CCCNC2	0.72%
Cc1nccc([C@@H]2C[C@@H]3CCN(S(=O)(=O)N(C)C)C[C@H]3O2)n1	26.3%
O=C(c1cnc(-c2cnccn2)s1)N1CCCC(n2cccn2)C1 (stereo not drawn)	10%
O=C(Cn1cc(I)cn1)Nc1cccnc1	4.74%
NC1CCC(n2cc(C(=O)NC3COc4ccccc43)nn2)CC1 (stereo not drawn)	-28%
CN(CC1(C)COC1)C(=O)c1cc(-c2cnn(C)c2)nc2ccccc12	9.7%
Cn1cccc(NC(=O)NCCOCc2ccccc2)c1=O	28.5%
CNC(=O)c1sc2ccccc2c1CC1CCCCN1Cc1ncc[nH]1 (stereo not drawn)	42.2%
Cc1nsc(N2CCN(Cc3cccc(F)c3)CC2)n1	57.6%
CC(=O)NCCNC(=O)c1cccc(Cn2nc(C)cc2C)c1	-18.9%
CCS(=O)(=O)N1CCC2(CCN(Cc3ccc(C)o3)C2)C1 (stereo not drawn)	13.1%
CC(C)NC(=O)c1nc(COc2ccc3c(c2)OCO3)no1	32.8%
O=C1NC2(CCN(C(=O)c3ccccc3)CC2)CC1c1cccnc1 (stereo not drawn)	-8.19%
Cc1ccc(CNCC2CCCn3ccnc32)s1 (stereo not drawn)	43.7%
Cc1nn(C)c(Cl)c1C1CCCN1CC(=O)N1CCCCC1 (stereo not drawn)	-3.21%
CCc1nc(CN2CCCN(C(=O)CC(C)OC)CC2)cs1 (stereo not drawn)	43.3%
Cc1ncc(-c2ccnc(N3CCC[C@@H]3CO)n2)c(-c2cccnc2)n1	20.4%
CC(C)C(=O)NC1CCCN(C(=O)c2cc3ccccc3cc2O)C1 (stereo not drawn)	-13.3%
CC1CN(C)CCN1C(=O)COc1cccc(Oc2ccccn2)c1 (stereo not drawn)	61.2%

SMILES	INHIBITION
COc1cc(F)c(NC(=O)N(C)CCNC(=O)N(C)C)cc1F	36.3%
Cc1cc(C)nc(C2CCCN2C(=O)c2cnco2)n1 (stereo not drawn)	12.8%
O=C(c1cccn1Cc1cccs1)N1CCN2CCCCC2C1 (stereo not drawn)	33.3%
Cc1noc(NC(=O)c2ccccc2)n1	-10.6%
Cc1ccc(CNC(=O)NCc2ccco2)s1	10.7%
Cc1nnc2n1CCN(C(=O)c1cnc(C3CC3)s1)C2	53.9%
c1cncc(-c2ccc3c(c2)C2(CC3)CCN(c3nncs3)CC2)c1	76.8%
c1ccc(N2CCC3(CCCN(c4ncccn4)C3)C2)nc1 (stereo not drawn)	-56.2%
Cc1ccccc1N1CCN(c2cc(N(C)C)ncn2)C(C)C1 (stereo not drawn)	67.4%
O=C1C[C@H]2[C@@H](CCN2C(=O)Cc2cccs2)N1Cc1cccnc1	24.9%
CCN(Cc1cnn(C)c1)C(=O)c1ccc(C)c(N2CCNC2=O)c1	28.2%
O=C(NCCCN1CCCCC1)c1n[nH]c(=O)c2ccccc12	14.4%
CCn1nnnc1-c1cccc(NC(=O)CCOC(C)C)c1	4.01%
O[C@@H]1CN(Cc2cccc(F)c2)CC[C@H]1NCc1ccccn1	43.05%
CN(Cc1ccc(Cl)c(F)c1)C(=O)c1ccncc1F	36.2%
CCc1nn(C)c(Cl)c1CN1CCCC2(CC1)CN(C)C(=O)O2 (stereo not drawn)	53.4%
CCCN1C[C@@H]2CC[C@H]1CN(c1nnc(C(C)C)s1)C2	-11.9%
Cc1noc(CNc2ccccc2N2CCCCC2)n1	4.1%
COC(=O)c1ccc(S(=O)(=O)NC2CNC(=O)C2)cc1 (stereo not drawn)	60.6%
O=C(CCOc1ccccc1)N1CCCC(n2cncn2)C1 (stereo not drawn)	-13.255%
COc1c(CNC(c2ccccc2F)c2nccn2C)c(C)nn1C (stereo not drawn)	2.95%
CCC(=O)N1CCC2(CC1)C(c1cccnc1)CC(=O)N2CCOC (stereo not drawn)	59.3%

SMILES	INHIBITION
CN(C)C(=O)CO[C@H]1CN(Cc2ccccc2)[C@@H]2CCCO[C@H]12	3.3%
CN1CCCN(C(=O)c2cc(-c3cc[nH]n3)n3ccccc23)CC1	47.5%
Cc1ncsc1C(=O)N(Cc1ccccn1)C1CC1	-2.95%
COCCN(C)C[C@@H]1CCC[C@@H]2CN(Cc3ccc(OC)nc3)C[C@@H]21	20.1%
O=C(Cc1ccc(F)cc1)NCCNCC1CNc2ccnn2C1 (stereo not drawn)	19.7%
CC(=O)Nc1ccc(OCc2noc(C(=O)N3CCCC3)n2)cc1	31.3%
Cc1nc(NC(=O)CCN2C(=O)c3ccccc3NC2C(C)C)sc1C (stereo not drawn)	28.7%
CNC(=O)c1cccc(CNC(C)c2cc(C)ccc2OC(F)F)c1 (stereo not drawn)	51.5%
O=C(NCC1CC1)[C@H]1C[C@@H]2CCN(CCc3ccccc3)C[C@H]2O1	54.4%
Cc1nc(C2CCN2c2ncccn2)cc(N(C)C)n1 (stereo not drawn)	10.9%
Cc1ccc(S(=O)(=O)N(CC(N)=O)CC(C)C)cc1C	-14.2%
CCC(CNc1ncnc2oc(C)nc12)Cc1ccccc1 (stereo not drawn)	59.5%
Cn1c(=O)n(C)c2nc(Br)c(CC(=O)c3ccccc3)n2c1=O	37.3%
NC(=O)C1CCN(C(=O)c2ccn(-c3cccc(F)c3)n2)C1 (stereo not drawn)	23.5%
COCCN1CCC(C(=O)N(C)CCOc2ccc(C)cc2Cl)C1 (stereo not drawn)	59.3%
Cc1nc(CN2C(=O)CC[C@@H]3[C@H]2CCN3C(=O)C2CCCO2)cs1 (stereo partly drawn)	15.4%
Cc1cnn(C(C)C(=O)NCC2CCN(c3cnn(C)c(=O)c3)CC2)c1 (stereo not drawn)	-9.08%
CNc1ncc(CN(C)CCN2CCCCC2)cn1	-61.5%
COc1ccc(C(=O)Nc2n[nH]c(C3CCCO3)n2)cc1 (stereo not drawn)	32.3%
CCCN(Cc1nc2ccccc2[nH]1)Cc1ccccc1OC	82.3%
O=C(CCCc1ccccc1)N1CCCC(n2cncn2)C1 (stereo not drawn)	-12.2%
CC1(c2[nH]ncc2C(N)=O)CCN(c2ncccn2)CC1	26.3%

SMILES	INHIBITION
Cc1ccccc1C1(CNc2nnc(C)c(C)c2C#N)CCOCC1	17.4%
CCOCC(=O)N1Cc2nccn2CC(CN(C)C)C1 (stereo not drawn)	-7.7%
CN(Cc1ccco1)C(=O)CN1CCCC1c1cccs1 (stereo not drawn)	62.3%
CCOc1ccccc1NC(=O)N(CCO)Cc1ccsc1	-8.51%
CS(=O)(=O)N1Cc2nc(C(=O)NCc3ccccc3)oc2C1	24.6%
O=C(c1ccc[nH]1)N1CCc2c(COCC3CC3)cncc2C1	14.8%
Cc1nccn1-c1cccc(C2CCCN(C3CCCC3)C2)n1 (stereo not drawn)	36.7%
O=C(C1CCCCC1)N1CCC(c2n[nH]c3nccnc23)CC1	44.1%
CC(C)OCCN1CCN(C(C)c2nc(C3CC3)no2)CC1 (stereo not drawn)	33.6%
Cc1cccc(N(C)S(=O)(=O)c2cc(C(=O)O)cs2)c1	22.3%
COc1ccc(CN2CCC3(CC2)C(C(=O)O)CC(=O)N3C)cc1Cl (stereo not drawn)	39.9%
COCCNc1ncc(-c2cc(C)no2)c(-c2ccco2)n1	47.4%
Cc1ccc(-c2ccnc(N(C)CC3CCCN3C)n2)c(C)n1 (stereo not drawn)	10.6%
CCCc1nc(CNc2cc(CS(C)(=O)=O)ccc2Cl)no1	52.2%
CN1[C@@H]2CC[C@H]1CN(C(=O)c1nnc3n1CCCC3)CC2	-151%
CCC1c2cccn2CCN1C(=O)c1ccno1 (stereo not drawn)	-48.4%
CC1COCCN1Cc1nc(-c2cccs2)no1 (stereo not drawn)	22.9%
Cn1cccc1C(CNC(=O)c1ccc(F)cc1F)N1CCCCCC1 (stereo not drawn)	34.7%
Cc1ccc(-c2nc(CNCC3CN(C)CCO3)co2)c(C)c1 (stereo not drawn)	7.12%
O=c1c(NCCOCCO)c(N2CCN(c3ccccc3)CC2)c1=O	6.34%
